# Source: PubChem BioAssay (The Scripps Research Institute Molecular Screening Center)
# This is a sample that favours compounds with a hit; in the whole collection about 4.8% have one here.
# hgDAF12 agonist – hgDAF-12 agonism, primary luciferase screen | HEK293 GAL4-hgDAF12 UAS-luciferase reporter, agonist luminescence; normalized to butyrate control | activation, % at 6.8 µM | actives 1.8% (n = 370,000);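 active means activation above a cutoff set at the mean of all screened compounds plus 3 SD, cut at about 10% in these data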;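 further: 0% = DMSO wells and 100% = sodium butyrate wells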
# ssDAF-12 act – activates DAF-12 receptor from parasite S. stercoralis. HEK293 ssDAF-12/GRIP1 lit1-tk-luc reporter, luminescence; % of 3 µM dafachronic acid response. activation, % at 6.8 µM. actives 1% (n = 370,000);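 active means activation above the mean over all tested compounds plus 3 SD, cut at about 0.9% in these data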;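 further: 0% = DMSO-only wells and 100% = 3 µM delta7-dafachronic acid wells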
# hcDAF12 agonist – H. contortus DAF-12 activation, primary screen; actives 1.4% (n = 370,000); activation, % at 6.8 µM; HEK293 hcDAF-12 lit1-tk-luc reporter, luminescence; 0% DMSO, 100% Δ7-dafachronic acid;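 active means activation above the mean of all tested compounds plus 3 SD, cut at about 5.5% in these data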;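 further: 100% = response to 3 µM Δ7-dafachronic acid high control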
# DAX1 inh-1 – blocks DAX1 repression of SF-1 activated StAR promoter. HEK293T StAR-luciferase reporter, SF-1/DAX-1 repression relief. inhibition, % at 6.8 µM. actives 1.1% (n = 370,000). AID 652010;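 active means inhibition above the mean over all tested compounds plus 3 SD, cut at about 3.6% in these data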;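 further: 0% = DAX-1 cells with DMSO and 100% = cells lacking DAX-1 with DMSO; higher inhibition means more luminescence from relief of DAX-1 repression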
# SMARCA2 activ – increases SMARCA2 function in MMTV reporter cells; AID 652017; actives 1% (n = 370,000); activation, % at 9.1 µM; MG213 cells, MMTV-luciferase reporter, dexamethasone, overnight; in the data active means activation above about 7.8%;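 further: 0% = vehicle wells and 100% = reference activator wells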
# DAX1 inh-2 – inhibitors of human orphan nuclear receptor DAX1 (NR0B1) | inhibition, % at 6.75 µM | HEK293 Gal4-DAX1 luciferase reporter, luminescence | P51843 | actives 0.99% (n = 340,000);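 active means inhibition above the mean over all tested compounds plus 3 SD, cut at about 4.2% in these data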;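 further: 0% = DAX1-transfected cells with DMSO and 100% = empty-vector control cells with DMSO; inhibition shows as a rise in luminescence from relieved DAX1 repression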
# Target sequence (P51843 207-470 limits assumed): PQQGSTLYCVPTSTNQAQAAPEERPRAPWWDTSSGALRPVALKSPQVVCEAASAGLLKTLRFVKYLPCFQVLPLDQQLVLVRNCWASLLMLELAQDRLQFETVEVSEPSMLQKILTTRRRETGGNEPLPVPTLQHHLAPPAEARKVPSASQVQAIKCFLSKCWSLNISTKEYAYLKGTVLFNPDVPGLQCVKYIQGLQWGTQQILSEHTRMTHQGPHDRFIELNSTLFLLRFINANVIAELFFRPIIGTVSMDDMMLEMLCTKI
# Starred values were filed as active, the others as inactive; . = no result shown.
SMILES,hgDAF12 agonist,ssDAF-12 act,hcDAF12 agonist,DAX1 inh-1,SMARCA2 activ,DAX1 inh-2
CC(=O)c1ccc(NC(=O)CCc2nnc3ccc(N4CCCC4)nn23)cc1,3.9,-0.7,2.1,-0.4,0.9,1.3
CC(C)CNC1CS(=O)(=O)CC1O (stereo not drawn),0.9,-0.6,-0.3,-0.4,-0.3,1.1
CCOc1ccc(N2C(=O)c3ccccc3NC2(C)CC)cc1 (stereo not drawn),12.1*,-1.1,3.3,3.7*,-0.3,0.3
COc1ccc(C(C)=O)cc1CN1C(=O)NC(CC(C)C)C1=O (stereo not drawn),-1.8,-1.6,-0.6,0.3,0.9,4.4*
N#CC1=C2SC=C(c3ccc(Br)cc3)N2CCCC1=O,11.3*,-1.1,3.3,3.7*,1.5,4.2
Cc1ccc(C(=O)Nc2ccc(Cl)cn2)cc1,12.2*,0.4,2.9,1.8,0.8,-1.6
CC1(c2ccccn2)Nc2ccccc2-c2nc3ccccc3n21 (stereo not drawn),11.2*,0.0,1.6,1.1,4.2,4.4*
O=C(Nc1cccn2nc(COCCO)nc12)C(c1ccccc1)c1ccccc1,-1.4,-1.5,-1.2,0.0,-4.8,.
Cc1ccc(OCC(=O)NC(=S)Nc2ccc(Br)c(C)n2)cc1,1.3,-0.6,-1.1,1.7,-3.1,-1.0
C/C(=N/NC(=O)c1ccc(C(C)(C)C)cc1)c1cccnc1,1.8,-0.5,0.5,0.3,-4.5,.
O=C(N=Nc1c(O)[nH]c2ccccc12)c1ccc(CN2CCOCC2)cc1,1.6,-1.0,-0.7,1.0,-3.0,1.7
O=C(NCCCN1CCCC1=O)c1cc(-c2ccc3c(c2)OCO3)nc2ccccc12,-3.1,1.0*,1.6,-0.4,-0.8,-0.3
COC(=O)C1=C(NC(=O)c2ccc(Br)cc2)CCS1,4.7,0.7,2.8,0.4,-2.5,-0.3
O=S(=O)(c1ccc2nc(Cc3ccccc3)[nH]c2c1)N1CCOCC1,-0.1,-1.2,-1.5,0.7,-3.1,-0.5
CCCOc1ccc(C(=O)Nc2ccc(Cl)cn2)cc1,10.0,0.0,5.8*,3.4,4.4,-0.6
COc1ccc(/C=C2\SC(=S)N(N3C(=O)CCC3=O)C2=O)cc1O,-1.7,-0.3,-1.1,-0.4,-4.2,4.4*
COc1ccc(S(=O)(=O)N(C)C[C@H]2Oc3c(NC(=O)Cc4ccccc4)cccc3C(=O)N([C@H](C)CO)C[C@@H]2C)cc1,-2.3,-1.0,0.1,-0.6,0.3,-0.4
COC(=O)c1c(N=CN(C)C)c(C#N)c2n1CCCC2,-2.3,-1.3,-1.3,-0.7,1.7,6.0*
Cc1cccc(C(=O)NCC(=O)OCC(=O)NC2CCCCCCC2)c1,-0.5,-1.7,1.1,1.8,-1.8,-1.2
O=C(CNC(=O)c1ccccc1Br)N/N=C/c1cc(Br)ccc1O,-10.1,-0.7,-3.5,-1.3,-3.9,0.5
Cc1ccc2occ(/C=N/NC(=O)[C@@H](N)Cc3ccccc3)c(=O)c2c1,3.8,-0.8,-0.1,-0.1,-4.0,5.3*
O=C(Nc1ccccn1)N1CCOCC1,2.9,-1.2,1.0,0.1,-1.5,1.5
COc1ccc(-c2csc(N)n2)cc1F,3.7,-1.4,1.6,2.3,2.6,4.8*
CC(C)Oc1ccc(C(=O)Nc2ncn[nH]2)cc1,5.8,-1.4,1.6,0.2,0.6,2.4
C=CCn1c(=O)c2ccccc2n2c(SCC(=O)NC(C)C)nnc12,-0.5,-1.4,-1.3,-0.4,-0.4,3.3
COc1ccccc1NC(=O)N1CCCC(C(=O)Nc2cccc(C)c2C)C1 (stereo not drawn),0.3,-1.4,-0.1,0.2,-1.8,7.5*
Cc1nnc(-c2cccc(C(F)(F)F)c2)nc1N1CCOCC1,0.8,-1.7,0.7,4.3*,0.6,-1.5
CC(=O)c1cccc(NC(=O)Nc2nc(C)cc(C)n2)c1,-1.2,0.0,-0.4,2.3,3.7,4.7*
